# According to PubChem BioAssay:
# This is one part of the list. Active and inactive are the calls of the source. Unless noted, no stated cut-off is given here; in the data, active means activation above about 24%; inactive means the rest.
# Molecular target: Peroxisome proliferator-activated receptor gamma (Homo sapiens) + Nuclear receptor coactivator 3 (Homo sapiens) (UniProt P37231+Q9Y6Q9)
# Experiment: PPARgamma-driven SRC-3 coactivator recruitment agonists, confirmation, biochemical (AID 1301);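 further: 0% = vehicle wells and 100% = reference agonist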
# Settings: biochemical PPARgamma-SRC-3 coactivator recruitment, agonist mode; at 8 µM; active compounds read high
# Sequence of Peroxisome proliferator-activated receptor gamma (Homo sapiens) + Nuclear receptor coactivator 3 (Homo sapiens) (P37231 whole entry, looked up): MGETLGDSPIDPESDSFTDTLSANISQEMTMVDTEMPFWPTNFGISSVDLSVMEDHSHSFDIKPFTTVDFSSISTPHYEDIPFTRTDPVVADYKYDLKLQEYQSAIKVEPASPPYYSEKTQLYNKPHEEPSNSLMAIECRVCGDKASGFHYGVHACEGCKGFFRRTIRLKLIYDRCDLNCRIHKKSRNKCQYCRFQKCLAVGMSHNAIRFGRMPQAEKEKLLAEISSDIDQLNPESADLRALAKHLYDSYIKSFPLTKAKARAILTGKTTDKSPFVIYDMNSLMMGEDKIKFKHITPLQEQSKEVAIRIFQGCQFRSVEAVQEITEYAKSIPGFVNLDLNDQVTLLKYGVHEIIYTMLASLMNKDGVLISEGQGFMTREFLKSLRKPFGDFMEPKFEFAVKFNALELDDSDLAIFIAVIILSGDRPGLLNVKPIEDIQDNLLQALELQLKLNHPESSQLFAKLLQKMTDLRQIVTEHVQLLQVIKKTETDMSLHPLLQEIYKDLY
# Sequence of Peroxisome proliferator-activated receptor gamma (Homo sapiens) + Nuclear receptor coactivator 3 (Homo sapiens) (Q9Y6Q9 whole entry, looked up): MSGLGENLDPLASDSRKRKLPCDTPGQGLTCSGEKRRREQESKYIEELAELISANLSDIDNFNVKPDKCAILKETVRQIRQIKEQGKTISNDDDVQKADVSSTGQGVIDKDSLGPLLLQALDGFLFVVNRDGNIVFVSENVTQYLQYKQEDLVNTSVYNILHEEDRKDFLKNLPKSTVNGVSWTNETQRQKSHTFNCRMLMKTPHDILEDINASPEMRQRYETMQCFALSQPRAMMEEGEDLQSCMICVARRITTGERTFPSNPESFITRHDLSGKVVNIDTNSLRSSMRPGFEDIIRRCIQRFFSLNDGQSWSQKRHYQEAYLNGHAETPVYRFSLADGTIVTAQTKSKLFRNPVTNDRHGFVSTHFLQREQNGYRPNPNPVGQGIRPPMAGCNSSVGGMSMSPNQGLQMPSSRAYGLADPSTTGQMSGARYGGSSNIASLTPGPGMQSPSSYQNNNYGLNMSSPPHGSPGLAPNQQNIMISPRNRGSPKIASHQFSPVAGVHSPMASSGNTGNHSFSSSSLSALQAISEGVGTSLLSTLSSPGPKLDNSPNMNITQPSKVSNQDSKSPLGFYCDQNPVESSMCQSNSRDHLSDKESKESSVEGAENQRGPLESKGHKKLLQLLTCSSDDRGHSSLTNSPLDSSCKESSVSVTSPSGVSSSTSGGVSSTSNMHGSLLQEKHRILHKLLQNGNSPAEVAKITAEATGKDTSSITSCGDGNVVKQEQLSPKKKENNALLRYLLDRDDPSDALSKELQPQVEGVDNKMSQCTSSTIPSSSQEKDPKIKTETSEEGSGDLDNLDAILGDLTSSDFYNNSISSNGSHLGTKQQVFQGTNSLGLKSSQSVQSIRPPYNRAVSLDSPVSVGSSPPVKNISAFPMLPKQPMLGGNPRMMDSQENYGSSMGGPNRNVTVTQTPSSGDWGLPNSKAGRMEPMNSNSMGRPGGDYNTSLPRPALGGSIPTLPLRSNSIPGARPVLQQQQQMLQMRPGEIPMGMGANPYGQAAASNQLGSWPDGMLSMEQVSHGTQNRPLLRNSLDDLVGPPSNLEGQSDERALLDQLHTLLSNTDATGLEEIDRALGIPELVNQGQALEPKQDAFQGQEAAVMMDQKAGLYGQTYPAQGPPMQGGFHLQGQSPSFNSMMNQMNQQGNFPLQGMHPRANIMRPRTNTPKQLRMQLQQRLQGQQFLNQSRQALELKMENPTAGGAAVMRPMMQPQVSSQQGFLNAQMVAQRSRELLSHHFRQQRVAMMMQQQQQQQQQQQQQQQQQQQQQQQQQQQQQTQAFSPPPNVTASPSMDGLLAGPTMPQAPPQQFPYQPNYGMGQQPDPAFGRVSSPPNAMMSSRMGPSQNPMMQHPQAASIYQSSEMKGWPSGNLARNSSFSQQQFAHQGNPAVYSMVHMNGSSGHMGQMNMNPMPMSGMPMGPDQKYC
row,Compound,activation
1,OCC1(CCc2ccccc2)CCN(Cc2ccc3nsnc3c2)CC1,22.9% (inactive)
2,COC(=O)c1[nH]c2ccc(Br)cc2c1NC(=O)Oc1ccccc1,4.54% (inactive)
3,COc1ccc(/C(O)=C2/C(=O)C(=O)N(c3nc(C)c(C)s3)C2c2ccco2)cc1 (stereo unspecified),16.1% (inactive)
4,O=C(O)Cc1sc(-c2ccccc2)nc1-c1cccs1,32.9% (active)
5,Cc1cc(C)c2c(c1)cc(C)c1nnc(SCC(=O)Nc3cc(C)on3)n12,12.5% (inactive)
6,Cc1ccccc1-c1n[nH]c(=S)n1/N=C/c1ccc(-c2ccccc2Br)o1,22.5% (inactive)
7,NC(=O)CSc1oc(-c2cccs2)nc1S(=O)(=O)c1ccccc1,26.5% (active)
8,Cc1ccc(OCC(=O)Nc2ccc(-c3nc4ncccc4o3)cc2)cc1,5.41% (inactive)
9,CCN(/N=C/c1ccc(N(C)C)cc1)c1nc2ccccc2[nH]1,6.08% (inactive)
10,CC(=O)n1c(C=Nc2ccccc2)c(O)c2ccccc21,5.23% (inactive)
11,Cn1c(-c2sc3cc(C(F)(F)F)cnc3c2-c2ccccc2)n[nH]c1=S,53.5% (active)
12,Nc1ccc(Nc2ccccc2)cc1,6.91% (inactive)
13,O=C(Oc1ccccc1)Oc1ccc2c(c1)oc(=O)c1ccccc12,19.9% (inactive)
14,CCn1c(SCC(=O)Nc2cccc(F)c2)nnc1-c1cc2cc(Br)ccc2o1,14.3% (inactive)
15,COC(=O)c1ccccc1SC1CC(=O)N(c2cccc(C)c2)C1=O (stereo unspecified),10.9% (inactive)
16,CC(=O)c1sc2nc(SCC(=O)N3CCCCC3)[nH]c(=O)c2c1C,18.3% (inactive)
17,Cc1nc(-c2ccccc2)sc1-c1nc(-c2ccccc2)ncc1S(=O)(=O)c1ccccc1,22.7% (inactive)
18,Fc1ccc(COc2cccc(-c3n[nH]c(=S)o3)c2)cc1,34% (active)
19,CCc1c(-c2ccccc2)nc(N)c(C#N)c1-c1cccs1,8.84% (inactive)
20,CCOc1ccc(NC(=O)CSc2ncnc3c2sc2ccccc23)cc1,32.6% (active)
21,CC(C(=O)N1CCOCC1)N1c2cccc3cccc(c23)S1(=O)=O (stereo unspecified),1.88% (inactive)
22,CCN(CCCNC(=O)CSc1cc(=O)n(C)c2cc(Cl)ccc12)Cc1ccccc1,20.4% (inactive)
23,Cc1cc(C)c2cc(CN(Cc3cccs3)Cc3nnnn3CC3CCCO3)c(=O)[nH]c2c1 (stereo unspecified),15% (inactive)
24,CCOC(=O)C1CCN(C(=O)CSc2cc(=O)n(C)c3ccccc23)CC1,24.4% (active)
25,CCn1c(=O)cc(SCC(=O)NCc2ccc3c(c2)OCO3)c2ccccc21,18.1% (inactive)
26,Cn1c(=O)cc(SCC(=O)N2CCN(C(=O)c3ccco3)CC2)c2ccccc21,17.9% (inactive)
27,CSc1c(SCc2ccccc2)cnn(Cc2ccccc2)c1=O,25.9% (active)
28,Cn1c(=O)cc(SCC(=O)N2CCCC2)c2cc(Cl)ccc21,42% (active)
29,COc1ccc2c(Cl)c(-c3nnco3)sc2c1,13.6% (inactive)

# Molecular target: Sphingosine 1-phosphate receptor 4 (Homo sapiens) (UniProt O95977)
# Sequence (O95977 whole entry, looked up): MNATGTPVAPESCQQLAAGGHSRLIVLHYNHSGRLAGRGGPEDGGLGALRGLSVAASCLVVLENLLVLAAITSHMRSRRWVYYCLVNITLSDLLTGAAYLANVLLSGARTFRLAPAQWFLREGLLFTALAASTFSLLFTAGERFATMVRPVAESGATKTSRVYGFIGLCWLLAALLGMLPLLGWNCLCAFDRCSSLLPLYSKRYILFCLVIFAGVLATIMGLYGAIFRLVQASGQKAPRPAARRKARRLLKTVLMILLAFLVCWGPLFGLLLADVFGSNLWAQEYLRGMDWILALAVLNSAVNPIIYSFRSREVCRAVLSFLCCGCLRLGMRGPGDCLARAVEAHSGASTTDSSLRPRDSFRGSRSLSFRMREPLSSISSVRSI
# Experiment: S1P4 receptor antagonists, human, confirmation, cell-based (AID 1524; in the data active means inhibition above about 30%)
# Settings: S1P4-expressing cell line, antagonist mode, reporter read-out; at 4.98 µM; active compounds read high
row,Compound,inhibition
1,CCOC(=O)/C=C/C(=O)OCC(=O)NC(c1ccccc1)c1ccccc1,63% (active)
2,O=C(CC(O)(C(F)(F)F)C(F)(F)F)Nc1ccc(Cl)c(Cl)c1,37.4% (active)
3,Cc1cc2oc(C(=O)Nc3c(C)n(C)n(-c4ccccc4)c3=O)c(C)c2cc1Cl,63.1% (active)
4,O=C(/C=C/c1ccc(Cl)cc1Cl)c1cccnc1,43.4% (active)
5,COc1ccc(-c2csc(NC3OC(=O)c4ccccc43)n2)cc1 (stereo unspecified),19.3% (inactive)
6,Nc1nonc1-c1nc2ccccc2n1Cc1ccc(F)cc1,35.7% (active)
7,CCc1c(C)nc2cc(-c3cccs3)[nH]n2c1=O,5.18% (inactive)
8,O=C(NC(Nc1nc2ccc([N+](=O)[O-])cc2s1)(C(F)(F)F)C(F)(F)F)c1ccccc1,64.5% (active)
9,CNc1ccc(SC#N)cc1,8.17% (inactive)
10,Cc1cc(C)nc(S/C=C/C(=O)c2ccccc2)n1,97.1% (active)
11,CC(C)c1ccc(N2CCN(C(=O)c3ccccc3NC(=O)/C=C(\C(=O)O)c3ccccc3)CC2)cc1,102% (active)

# Molecular target: Sphingosine 1-phosphate receptor 1 (Homo sapiens) (UniProt P21453)
# Sequence (P21453 whole entry, looked up): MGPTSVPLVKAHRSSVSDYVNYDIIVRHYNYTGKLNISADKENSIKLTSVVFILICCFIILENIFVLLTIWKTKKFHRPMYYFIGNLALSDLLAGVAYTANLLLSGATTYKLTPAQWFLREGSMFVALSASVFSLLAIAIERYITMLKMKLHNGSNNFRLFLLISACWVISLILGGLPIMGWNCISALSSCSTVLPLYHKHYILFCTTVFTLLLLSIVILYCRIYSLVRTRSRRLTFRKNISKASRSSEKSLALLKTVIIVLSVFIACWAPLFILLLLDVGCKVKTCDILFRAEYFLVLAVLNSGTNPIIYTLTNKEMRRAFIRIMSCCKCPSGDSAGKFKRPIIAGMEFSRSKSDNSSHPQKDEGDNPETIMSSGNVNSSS
# Experiment: S1P1 receptor antagonists, human, counter-screen for S1P4 antagonist project, cell-based (AID 1564; in the data active means inhibition above about 40%;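 further: receptor stimulated with S1P near its EC80; 0% = agonist stimulated wells and 100% = vehicle only wells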)
# Settings: cell-based S1P1 antagonist counterscreen, at 4.98 µM, active compounds read high
row,Compound,inhibition
1,CCOC(=O)/C=C/C(=O)OCC(=O)NC(c1ccccc1)c1ccccc1,23.2% (inactive)
2,O=C(CC(O)(C(F)(F)F)C(F)(F)F)Nc1ccc(Cl)c(Cl)c1,8.72% (inactive)
3,Cc1cc2oc(C(=O)Nc3c(C)n(C)n(-c4ccccc4)c3=O)c(C)c2cc1Cl,19.1% (inactive)
4,O=C(/C=C/c1ccc(Cl)cc1Cl)c1cccnc1,23.6% (inactive)
5,COc1ccc(-c2csc(NC3OC(=O)c4ccccc43)n2)cc1 (stereo unspecified),-6.85% (inactive)
6,Nc1nonc1-c1nc2ccccc2n1Cc1ccc(F)cc1,33% (inactive)
7,CCc1c(C)nc2cc(-c3cccs3)[nH]n2c1=O,12.8% (inactive)
8,O=C(NC(Nc1nc2ccc([N+](=O)[O-])cc2s1)(C(F)(F)F)C(F)(F)F)c1ccccc1,26.4% (inactive)
9,CNc1ccc(SC#N)cc1,-1.31% (inactive)
10,Cc1cc(C)nc(S/C=C/C(=O)c2ccccc2)n1,19.6% (inactive)
11,CC(C)c1ccc(N2CCN(C(=O)c3ccccc3NC(=O)/C=C(\C(=O)O)c3ccccc3)CC2)cc1,62.4% (active)
